Data as given in PubChem BioAssay (NCI).
“And” between values parts separate entries of the source, which are not always exact repeats. Equal values may be shown once. The panel holds about 83,000 compounds, 20% with a hit somewhere; the sample as a whole holds those more often.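 Each cell line was grown in a 96-well plate and treated with one concentration of compound for 48 hours. Values below 10 were considered active.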 The source made the active and inactive calls. Where a SMILES comes first, the peptide text is derived from it. The star is where a group is joined. Trt = c1ccc(C(c2ccccc2)(c2ccccc2)*)cc1; Cbz = O=C(OCc1ccccc1)*

What follows are compounds tested on HCT-116 colon (assay: NCI-60 one-dose screen, 48 h (100 = growth as untreated, 0 = no growth, -100 = all killed)). Details: 10 µM.
Procedure: Growth inhibition of the HCT-116 human tumor cell line is measured as a screen for anti-cancer activity. Cells are grown in 96 well plates and exposed to the test compound for 48 hours. Compounds are tested at a single concentration, which is 10^-5 M for most compounds. The reported endpoint is percent growth (GI% or GIPRCNT), where numbers from 0 - 100% represent growth inhibition, and numbers from -100% - 0 represent cell death. For example, a value of 40 represents 60% growth inhibition. A value of 0 means no net growth occurred over the course of the experiment. A value of -40 indicates 40% of cells at the beginning of the experiment died by the end of the experiment. A value of -100 means all cells are dead at the end of the experiment.
NCI-60 Human Tumor Cell Lines Screen was performed using the standard one-dose NCI protocol, which is described in more detail at https://dtp.cancer.gov/discovery_development/nci-60/default.htm.
Compounds with GIPRCNT values below 10 were considered active. Activity score was based on GIPRCNT using the following formula: […]
Score is 0 for GIPRCNT values of 100 or above, 50 for GIPRCNT values of 0, and 100 for GIPRCNT values of -100.
For O=C(Nc1cccc(Br)c1)Oc1cccc2cccnc12, the growth was 92.7% (inactive). With COc1ccc(-c2cscc2N)cc1 the growth was 73.3% (inactive). For O=C(Nc1c(Cl)cccc1Cl)Oc1cccc2cccnc12, the growth was 14.3% (inactive).

Same assay, conditions: 10 µM unless noted
For C1=C(c2ccccc2)C(c2ccc(OCCN3CCCCC3)cc2)Oc2ccccc21 (stereo not given), the growth was 46.6% (inactive). In the case of O=C1c2cccnc2-c2nccc3c2c1nc1cc(Br)ccc13, the growth is reported as -81.5% (active) and -68.7% (active). With CN(C)C(=O)SC1=C(c2c(Cl)cccc2Cl)C(=O)c2ccccc21 the growth was -64.6% (active). COC(=O)c1nc(=S)[nH]c(C(=O)OC)c1C(=O)c1ccc2ccccc2c1 was tested, and the growth was 107% (inactive). For O=C1c2ccccc2C(=O)N1c1ccccc1, the growth was 105% (inactive). N#CSCc1ccc(CSC#N)c(Cl)c1 was tested, and the growth was 43.6% (inactive). In the case of S=C(NCCNC(=S)[S][Sn]([c]1ccccc1)([c]1ccccc1)[c]1ccccc1)[S][Sn]([c]1ccccc1)([c]1ccccc1)[c]1ccccc1, the growth is reported as -82.8% (active). For c1ccc2c(c1)Nc1cc3ccccc3cc1N2, the growth was 26.4% (inactive). In the case of Cc1c2ccccc2c(C)c2c1ccc1ccccc12, the growth is reported as 81.3% (inactive). With Cc1ccc(C(=Nc2ccccc2)N=P(c2ccccc2)(c2ccccc2)c2ccccc2)cc1 the growth was -37.8% (active). In the case of CC1=CC(O)C2CC1C2(C)C (stereo not given), the growth is reported as 103% (inactive). With COc1ccc2nc3cc(Cl)ccc3c(NCCNc3c4ccc(Cl)cc4nc4ccc(OC)cc34)c2c1 the growth was -83.3% (active). With Cn1c2c(c3ccccc31)CCN1C[C@@H]3CCCC[C@H]3C[C@@H]21 the growth was -10.1% (active). Cc1cc2nc(CS)[nH]c2cc1C was tested, and the growth was 58.1% (inactive). With O=C1c2ccccc2C(=O)c2sc(Nc3cccc(Cl)c3)nc21 the growth was -29.9% (active). With N#CSCc1ccc(Cl)c(CSC#N)c1 the growth was 13.6% (inactive). COC(=O)C(CSC(c1ccccc1)(c1ccccc1)c1ccccc1)NC(=O)C(CC(N)=O)NC(=O)OCc1ccccc1 (stereo not drawn) (Cbz-Asn-Cys(Trt)-OMe; configuration not given here) was tested, and the growth was 12.7% (inactive). For O=[N+]([O-])c1ccc(N=Nc2ccc(O)cc2O)cc1, the growth was 17.5% (inactive). N#Cc1ccc([N+](=O)[O-])o1 was tested, and the growth was 92.6% (inactive). For Oc1c(Br)c(Br)c(O)c(Br)c1Br, the growth was 96.2% (inactive). For C/C=C1\SC(=S)NC1=O, the growth was 96.9% (inactive). For CC(=Nc1ccc(N(C)C)cc1)c1ccccc1, the growth was 50% (inactive). In the case of CN(Cc1cnc2nc(N)nc(N)c2n1)c1ccc(C(=O)NC(CCC(=O)O)C(=O)O)cc1 (stereo not given), the growth is reported as 20.6% (inactive). Cc1cc(C(C)(CC(C)C)c2ccc(O)c(C)c2)ccc1O was tested, and the growth was 93.9% (inactive). In the case of CCC(CCCN(CC)CCc1ccccc1)OC(=O)c1cc(OC)c(OC)c(OC)c1 (stereo not given), the growth is reported as 75.3% (inactive). In the case of O=C(Nc1ccccc1)c1cc(Cl)ccc1O, the growth is reported as 51% (inactive). For CCCCCCC(C)c1ccccc1O (stereo not given) (tested in a mixture with another compound), the growth was 111% (inactive). With O=C1OCc2cccc3cccc1c23 the growth was 104% (inactive). With O=C(Nc1cccc(Br)c1)Oc1ccc(Cl)c2cccnc12 the growth was 2.06% [100 µM] (active). For CCOC(=O)/C=C/c1ccc([N+](=O)[O-])o1, the growth was -54.3% (active). CNc1ccc(N)cc1 was tested, and the growth was 107% (inactive). CC1OC2CC(=O)OC2C2=C1C(=O)c1c(O)cccc1C2=O (stereo not given) was tested, and the growth was -97.8% (active). With COc1ccccc1/C=C\C(=O)c1ccccc1 the growth was 22% (inactive). In the case of CC(=O)C(=Cc1ccc(C=C(C(C)=O)C(C)=O)cc1)C(C)=O, the growth is reported as -56.3% (active).

Same assay, conditions: 100 µM
O=C(Nc1cccc(Br)c1)Oc1cccc2cccnc12 was tested, and the growth was 1.93% (active). COc1ccc(-c2cscc2N)cc1 was tested, and the growth was 26.4% (inactive). For O=C(Nc1c(Cl)cccc1Cl)Oc1cccc2cccnc12, the growth was 8.1% (active).
